Measurements: PubChem BioAssay (NCATS)
Results filed as inconclusive are left out. Where a call stands in place of a potency, no number is given. Calls of active or inactive are those of the source. Calls follow the shape of the dose curve; as a rule, active = well fitted curve in the direction sought with a large enough effect; inconclusive = small, poorly fitted or top-dose-only effect, or another doubt; inactive = no such curve, though single readings can be large; an effect the other way counts as inactive or inconclusive. Peptide text beside a SMILES is read from it. * marks the point of attachment. Hexanoyl = CCCCCC(=O)*

test: qHTS for Activators of p53 Stress Response Pathway screened against the NCATS CANVASS Library (AID 1347388); conditions: p53RE-bla HCT-116, beta-lactamase reporter, 16 h; series mostly up to 46.1 µM
Outline: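 Beta-lactamase reporter driven by p53 response elements in HCT-116 cells, read as the 460 nm/530 nm emission ratio after CCF4 loading, following 16 h of exposure to an 11-point series. Cell viability was measured in the same wells by CellTiter-Glo luminescence.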

Structure (SMILES) | Potency
C=C[C@@]1(C)CC[C@@H]([C@H](C)C(C)=O)O1 | inactive
C/C=C(/CO)C(=O)O[C@@H]1[C@H](O)[C@@H](C(=O)OC)O[C@@H]2C[C@H]3OC(n4cnc5c(N)ncnc54)[C@H](OC)[C@H]3O[C@@]12O (stereo not given in full) | inactive
C/C=C/[C@H]1[C@H]2C(=O)c3c(O)c(C)c(O)c(C)c3[C@]1(C(=O)O)C(=O)C=C2C | inactive
C[C@@]12C[C@@H](C[C@@H]3C(=O)O[C@@H](c4ccoc4)[C@H](OC(=O)c4ccccc4)[C@@H]31)OC2=O | inactive
C=C1CCC2C(C)(C(=O)O)CCC(CC/C(C)=C/C(=O)NC(CCC(N)=O)C(=O)O)[C@@]2(C)C1 (stereo not given in full) | inactive
C=C1[C@@]2(C)CC3C4(C)CCC(O)C(C)(C)C4CCC3(C)[C@]1(C(=O)OC)C(=O)C(C)(O)C2=O (stereo not given in full) | inactive
CC(C)=CCC[C@]1(C)[C@H]2CC(=O)[C@@]3(CO3)[C@@H]1C2 | inactive
CCCCCC(=O)N[C@@H](CC(C)C)C(=O)N[C@H](C=O)CCC(=O)O (Hexanoyl-Leu-Glu-aldehyde) | inactive
COc1ccc([C@@H]2c3cc4c(cc3C(=O)C(C)C2C)OCO4)cc1OC (stereo not given in full) | inactive
CC1(C)CC[C@]2(CO)CC[C@]3(C)C(=CCC4[C@@]5(C)CC[C@H](O)C(C)(C)C5CC[C@]43C)C2C1 (stereo not given in full) | inactive

test: qHTS assay for small molecule disruptors of mitochondrial membrane potential screened against the NCATS CANVASS Library (AID 1347389); conditions: HepG2 mitochondrial membrane potential, m-MPI red/green ratio, 1.5 h; series mostly up to 46.1 µM; also: nearly all actives have a fitted effect of over 60% in size; also: potency is read from the fitted curve at half-maximal effect
Outline: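 Compounds tested in 11-point qHTS series on HepG2 cells for 1 hr; membrane-potential dye added for 30 min at 37C. Lower red-to-green ratio indicates loss of potential.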

Structure (SMILES) | Potency
CC(=O)N[C@H](C)c1nc(/C=C/C=C/C(=O)CC2CC(=O)CC[C@]2(C)O)cs1 (stereo not given in full) | inactive
CN1C(=O)C(=O)N2C(=C[C@]3(c4c[nH]c5ccccc45)c4ccccc4N[C@H]23)C1=O | inactive
CN1CC[C@]23c4ccccc4N[C@H]1[C@]21CCN(C)[C@H]3Nc2ccccc21 | inactive
C/C=C1/C2=CCCN3C(=O)O[C@H]([C@H]1O)[C@H]23 | inactive
O=C1CC(c2ccc(O)cc2)Oc2ccccc21 (stereo not given) | 14.8 µM (active)
COC1C(C)OC(OCC23C[C@@H]4[C@H](C)CC[C@H]4C4(C=O)CC2C=C(C(C)C)C34C(=O)O)[C@@H](O)[C@H]1O (stereo not given in full) | inactive
CN1CC[C@@]2([C@@]34CCN(C)[C@@H]3Nc3ccccc34)c3ccccc3N[C@@H]12 | inactive
COc1ccc(-c2oc3cc(OC)cc(OC)c3c(=O)c2O)cc1 | inactive
Cc1cc(O)cc2c1C(=O)c1c(O)cc(O)cc1C2=O | inactive
C=C(Cl)[C@](Cl)(CBr)CC[C@@H](Br)C(C)(C)Cl | inactive
C=C(C)C(=O)O[C@H]1C[C@@]2(C)OC(=CC2=O)/C(C)=C\[C@H]2OC(=O)C(=C)[C@H]12 | 18.6 µM (active)
C=C[C@]1(C)CC[C@@H]([C@H](C)C(=O)CC=C(C)C)O1 | inactive
CC[C@@H]1C[C@@]2(CC)OC(=O)[C@@]3(CC)[C@H](CC)[C@@H]1[C@@H]23 | inactive
C[C@@]12CCC[C@@](C)(C(=O)OP(=O)(O)OC[C@H]3O[C@@H](n4cnc5c(N)ncnc54)[C@H](O)[C@@H]3O)[C@H]1C[C@@H](O)[C@@]13C[C@@H](CC[C@@H]21)[C@](C)(O)C3 | inactive
CCC(C)=C1OC(=O)[C@H](C)[C@H](O)[C@H](Cc2cccnc2)NC(=O)C(NC(=O)c2ncccc2O)C(C)OC1=O (stereo not given in full) | inactive
C[C@@]12CCC[C@@](C)(C(=O)O)[C@H]1CC[C@@]13C[C@@H](CC[C@H]12)[C@](C)(O)C3 | inactive
O=C1OC(CCO)c2cccc(O)c21 (stereo not given) | inactive
C=C1C[C@]23C=CC(=O)[C@@](C)(CCCC(C)C(=O)N[C@@H](CO)C(=O)O)[C@@H]2C[C@@H]1CC3 (stereo not given in full) | inactive
COc1cc2ccc(=O)oc2c(O)c1O[C@@H]1O[C@H](CO)[C@@H](O)[C@H](O)[C@H]1O | inactive
C/C(=C\[C@@H](C)CC/C=C/CC/C=C/C(=O)O)[C@@H](O)[C@H](C)C(=O)CCCC1CC(=O)NC(=O)C1 | inactive
CO[C@@H](C[C@@H](C)[C@@H](O)/C=C/C=C/CNC(=O)C(C)(C)[C@H](O)\C(C)=C/C=C\C=C\Cc1cnco1)[C@]1(O)[C@@H](C)C(=O)N(C)[C@@]12COC2=O | inactive
O=C1CC(c2ccc(O)cc2)Oc2cc(O)ccc21 (stereo not given) | 7.41 µM (active)
CN1CC[C@@]23c4ccccc4N[C@@H]1[C@@]21CCN(C)[C@@H]3Nc2ccccc21 | inactive
C[C@@]12CCC[C@@](C)(C(=O)O)[C@H]1C[C@@H](O)[C@@]13C[C@@H](CC[C@@H]21)[C@](C)(O)C3 | inactive
O=Cc1ccc2n1C[C@]1(OC2)O[C@H](CO)[C@@H](O)[C@@H]1O | inactive
